Only some compounds are listed: those with a hit (about 22% of all), similar ones and a draw of the others.
F-actin modifier: alters cytoskeleton assembly in HUVEC cells; HUVEC TNFa F-actin phalloidin imaging, high content; 0.18% of 91,000 active; inhibition, % at 2 µM;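 active = inhibition above the batch mean plus 3 SD and confirmed as a hit by visual image inspection, cut at about 30% in these data, passing the limit was not always enough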
CYP2C9 activ: CYP2C9 (human) activation; activation factor at 5 µM; recombinant CYP2C9, luciferin-H conversion, luminescence; hits give high values; factor 1 = untreated enzyme, 0 = blocked; 1.4% of 96,000 active;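 active = activation factor of 2 or more for CYP2C9 at a 5 µM dose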;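 also: 0 = sulfaphenazole-blocked wells and 1 = vehicle-only wells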
Target sequence (P11712 whole entry, looked up): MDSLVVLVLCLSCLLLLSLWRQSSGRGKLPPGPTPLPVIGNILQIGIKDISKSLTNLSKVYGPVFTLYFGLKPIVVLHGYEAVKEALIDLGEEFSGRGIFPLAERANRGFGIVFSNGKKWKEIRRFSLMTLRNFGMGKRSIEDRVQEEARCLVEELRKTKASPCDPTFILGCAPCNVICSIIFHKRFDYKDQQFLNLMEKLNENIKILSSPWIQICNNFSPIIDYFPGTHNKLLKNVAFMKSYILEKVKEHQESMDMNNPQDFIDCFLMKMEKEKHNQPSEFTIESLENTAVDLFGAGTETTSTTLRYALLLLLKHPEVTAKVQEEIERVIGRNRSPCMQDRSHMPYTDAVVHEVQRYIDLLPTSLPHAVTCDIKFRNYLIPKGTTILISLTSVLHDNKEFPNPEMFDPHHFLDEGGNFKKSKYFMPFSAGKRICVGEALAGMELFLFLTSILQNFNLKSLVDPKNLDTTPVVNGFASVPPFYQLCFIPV
CYP2C9 inhib: inhibitors of human CYP2C9; P11712; 20% of 96,000 active; CYP2C9 Supersomes, luciferin-H conversion, luminescence; inhibition, % at 5 µM;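 active = blocking of liver enzyme CYP2C9 beyond about 50% at 5 µM, limit read from the data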
CYP2C19 activ: activators of human cytochrome P450 2C19 | P33261 | recombinant CYP2C19, luciferin-H EGE luminescence; hits give high values; 0 = fully inhibited enzyme, 1 = untreated enzyme | activation factor at 5 µM | 96,000 tested, under 10 active | AID 1025;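 active = activation factor of at least 2 at 5 µM in the primary screen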;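 also: 0 = wells with 2.5 mM tranylcypromine and 1 = vehicle-only wells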
CYP2C19 inh: inhibitors of human CYP2C19; P33261; inhibition, % at 5 µM; 21% of 96,000 active; CYP2C19 Supersomes, luciferin-H EGE luminescence, 30 min;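 active = CYP2C19 inhibition above a set limit at 5 µM in the primary screen, cut at about 50% in these data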;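 also: plate controls were negative control wells for no effect and 2.5 mM tranylcypromine positive control for full effect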
E-sel TNF inh: TNF alpha driven E-selectin expression inhibition; HUVEC TNFa-induced E-selectin immunofluorescence, high content; inhibition, % at 2 µM; 0.71% of 120,000 active;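 active = inhibition above the batch mean plus 3 SD, and confirmed as a hit on visual image review, cut at about 43% in these data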;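 also: 0% = TNF-stimulated DMSO wells and 100% = unstimulated control wells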
Numbers without * were called inactive.

Results for CCOc1ccc(Cl)cc1S(=O)(=O)N1CCCC1 ?
F-actin modifier: -1; CYP2C9 activ: 2.2*; CYP2C9 inhib: -117; CYP2C19 activ: 0.5; CYP2C19 inh: 53*; E-sel TNF inh: 13

How did COc1ccc(CNCCC(c2ccccc2)c2ccc3c(c2)OCO3)cc1 (stereo not drawn) do in these assays?
F-actin modifier: -31; CYP2C9 activ: 0.9; CYP2C9 inhib: 6; CYP2C19 activ: 0.2; CYP2C19 inh: 79*

How did C=CCc1ccc(OCCCCCN2CCOCC2)c(OC)c1 do in these assays?
F-actin modifier: -2; CYP2C9 activ: 0.8; CYP2C9 inhib: 17; CYP2C19 activ: 0.4; CYP2C19 inh: 64*; E-sel TNF inh: 4

Results for C=CCn1c(SCCOc2ccc(OC)cc2)nnc1C(CO)NC(=O)c1ccc(OC)cc1 (stereo not drawn) ?
F-actin modifier: -3; CYP2C9 activ: 0.1; CYP2C9 inhib: 88*; CYP2C19 activ: 0.5; CYP2C19 inh: 46; E-sel TNF inh: -4

What do the screens show for `C=CCn1c(=O)c2ccccc2n2c(SCc3nc4ccccc4s3)nnc12`?
F-actin modifier: 9; CYP2C9 activ: 0.6; CYP2C9 inhib: 37; CYP2C19 activ: 0.4; CYP2C19 inh: 62*; E-sel TNF inh: -14

Results for Nn1c(SCc2nc3ccccc3[nH]2)nnc1-c1ccccc1 ?
F-actin modifier: 17; CYP2C9 activ: 1.4; CYP2C9 inhib: -36; CYP2C19 activ: 0.9; CYP2C19 inh: 14; E-sel TNF inh: -11

How did COc1ccccc1N1CCN(CC(=O)c2c(C)n(C)c3ccccc23)CC1 do in these assays?
F-actin modifier: 3; CYP2C9 activ: 1.6; CYP2C9 inhib: -64; CYP2C19 activ: 0.5; CYP2C19 inh: 54*; E-sel TNF inh: 11

How did O=C(Nc1cccnc1Cl)C1c2ccccc2Oc2ccccc21 do in these assays?
F-actin modifier: -23; CYP2C9 activ: 0.5; CYP2C9 inhib: 48; CYP2C19 activ: 0.3; CYP2C19 inh: 70*; E-sel TNF inh: 11

What do the screens show for `Cc1ccccc1Cn1ccc(NC(=O)c2onc(C)c2Cl)n1`?
E-sel TNF inh: -40

How did CCc1ccc(NC(=O)C(CC)c2ccccc2)cc1 (stereo not drawn) do in these assays?
E-sel TNF inh: 11

How did Cc1nc(CNS(=O)(=O)c2cc(C)c(C)cc2C)cs1 do in these assays?
F-actin modifier: 6; CYP2C9 activ: 1.6; CYP2C9 inhib: -62; CYP2C19 activ: 0.1; CYP2C19 inh: 87*; E-sel TNF inh: -11

What do the screens show for `Cc1ccc(C)n1-c1ccc(-c2nnco2)cc1`?
F-actin modifier: 6; CYP2C9 activ: 0.9; CYP2C9 inhib: 10; CYP2C19 activ: 0.6; CYP2C19 inh: 43; E-sel TNF inh: 1

Results for COc1cccc(NC(=O)c2nnn(CCc3ccccc3)c2N)c1 ?
F-actin modifier: -13; CYP2C9 activ: 0.1; CYP2C9 inhib: 92*; CYP2C19 activ: 0.3; CYP2C19 inh: 73*; E-sel TNF inh: -10

How did O=C(CC1C(=O)N(c2ccccc2)C(=O)N1C1CCCCC1)Nc1ccccc1 (stereo not drawn) do in these assays?
F-actin modifier: -19; CYP2C9 activ: 0.8; CYP2C9 inhib: 18; CYP2C19 activ: 0.5; CYP2C19 inh: 52*; E-sel TNF inh: 12

How did O=C(Nc1ccc(Br)c(Cl)c1)c1ccco1 do in these assays?
F-actin modifier: -4; CYP2C9 activ: 0.6; CYP2C9 inhib: 43; CYP2C19 activ: 0.3; CYP2C19 inh: 66*; E-sel TNF inh: 23

What do the screens show for `COc1ccc2nc(NC(=O)CSC3=NCCS3)sc2c1`?
F-actin modifier: 22; CYP2C9 activ: 0.7; CYP2C9 inhib: 29; CYP2C19 activ: 0.4; CYP2C19 inh: 64*; E-sel TNF inh: 100*

How did O=c1/c(=C/c2cccc3ccccc23)sc2ncnn12 do in these assays?
F-actin modifier: -19; CYP2C9 activ: 1; CYP2C9 inhib: 0; CYP2C19 activ: 1; CYP2C19 inh: 3; E-sel TNF inh: 10

What do the screens show for `O=C1CC2C(=O)NCCN2C(=NC(=O)c2ccc(Cl)cc2)N1` (stereo not drawn)?
E-sel TNF inh: 17

How did C/C(=N/OC(=O)C1CC12CCC2)c1ccc(Br)cc1 (stereo not drawn) do in these assays?
E-sel TNF inh: 18

How did CCCOC(=O)CSc1nc(N)c(C#N)c(-c2ccco2)c1C#N do in these assays?
F-actin modifier: -12; E-sel TNF inh: 42

What do the screens show for `Cn1nc(C(F)(F)F)c(C(=O)Nc2ccc(F)cc2F)c1Oc1cccc(Cl)c1`?
F-actin modifier: 1; CYP2C9 activ: 0.8; CYP2C9 inhib: 22; CYP2C19 activ: 0.9; CYP2C19 inh: 14; E-sel TNF inh: -8

How did O=C(CSc1nnc(-c2ccncc2)n1CC1CCCO1)Nc1cccc(O)c1 (stereo not drawn) do in these assays?
CYP2C9 activ: 0.3; CYP2C9 inhib: 67*; CYP2C19 activ: 0.6; CYP2C19 inh: 36; E-sel TNF inh: 19

How did CCc1ccc(S(=O)(=O)NCc2cn3c(C)csc3n2)s1 do in these assays?
F-actin modifier: 6; CYP2C9 activ: 1.2; CYP2C9 inhib: -20; CYP2C19 activ: 0.2; CYP2C19 inh: 78*

Results for CCOc1ccc2nc(NC(=O)CSC3=NCCS3)sc2c1 ?
F-actin modifier: -12; CYP2C9 activ: 0.7; CYP2C9 inhib: 25; CYP2C19 activ: 0.8; CYP2C19 inh: 20; E-sel TNF inh: 29

Results for C=C(C)COc1ccc(-c2nc(N)ncc2Oc2ccccc2OCC)c(O)c1 ?
CYP2C9 activ: 0.1; CYP2C9 inhib: 92*; CYP2C19 activ: 0.2; CYP2C19 inh: 80*; E-sel TNF inh: -25

Results for Cc1cc2c(ncn2C)c(NS(=O)(=O)c2cc(Cl)ccc2Cl)c1C ?
F-actin modifier: 28; CYP2C9 activ: 1; CYP2C9 inhib: -4; CYP2C19 activ: 0.8; CYP2C19 inh: 20; E-sel TNF inh: 17

What do the screens show for `COc1cccc(-c2ccc(C#N)c(OC(=O)c3ccc(Cl)cc3)n2)c1`?
F-actin modifier: -7; CYP2C9 activ: 0.7; CYP2C9 inhib: 27; CYP2C19 activ: 0.9; CYP2C19 inh: 11; E-sel TNF inh: 19

How did Clc1ccc(CSc2nnc(CNc3cccc(Cl)c3)o2)cc1 do in these assays?
F-actin modifier: -2; CYP2C9 activ: 0.7; CYP2C9 inhib: 25; CYP2C19 activ: 0.5; CYP2C19 inh: 53*; E-sel TNF inh: -2

Results for Cc1ccc(N2C(N)=C(C#N)C(c3cccs3)C3=C2CC(C)(C)CC3=O)cc1 (stereo not drawn) ?
F-actin modifier: -7; CYP2C9 activ: 0.2; CYP2C9 inhib: 80*; CYP2C19 activ: 0.6; CYP2C19 inh: 42; E-sel TNF inh: 0

How did COc1ccccc1N1CCN(C(=O)CCc2ccc(S(=O)(=O)NCC(C)C)cc2)CC1 do in these assays?
CYP2C9 activ: 0.6; CYP2C9 inhib: 39; CYP2C19 activ: 1; CYP2C19 inh: 2; E-sel TNF inh: 2

Results for CCOC(=O)c1ccc(N2C(=O)C(O)=C(C(C)=O)C2c2ccccn2)cc1 (stereo not drawn) ?
F-actin modifier: 11; CYP2C9 activ: 0.5; CYP2C9 inhib: 52*; CYP2C19 activ: 1.1; CYP2C19 inh: -6; E-sel TNF inh: -22

How did CCOC(=O)/C(=C/c1ccc(OC)cc1)NC(=O)c1ccco1 do in these assays?
E-sel TNF inh: 23
